PubChem BioAssay (Tox21)
Unmarked numbers belong to inactive results. The call rests on the fitted dose curve.

Experiment: G protein-coupled receptor (GPCR) small molecule agonists, calcium flux assay: HEK293 wild type cell line counter screen (AID 1920065)
Details: HEK293 WT calcium flux, fluorescence, agonist mode; series mostly up to 57.6 µM; activation: at the top concentration
Text: U.S. Tox21 Program National Center for Advancing Translational Sciences [NCATS] Division of Preclinical Innovation [DPI] U.S. Environmental Protection Agency [EPA] National Institutes of Environmental Health Sciences [NIEHS] National Toxicology Program [NTP] U.S. Food and Drug Administration [FDA] Assay overview: The increased intracellular calcium release that occurred upon G protein-coupled receptor (GPCR) activation led to the frequent use of calcium flux assays to detect GPCR activation. For the purpose of studying and screening compounds that may activate GPCR, receptor-overexpressing models were typically generated using Hek293 wild-type (WT) cells. In order to eliminate the compounds that may have induced calcium release for non-specific activation, a counter-assay utilizing calcium flux on Hek293 WT cells was performed. The data were formulated in order to serve as a control for any calcium flux detection utilizing Hek293 cells with either GPCR overexpression or gene modification. The procurement of Hek293 WT cells from ATCC. Fluorescence intensity can be utilized to determine the activation of the compound in a calcium flux assay. As a counter control, this cell line was utilized to screen the Tox21 10K compound library.
Assay Protocol Summary: Hek293 cells were dispensed at 1500cells/4uL/well in 1536-well black wall/clear bottom plates using a multidrop dispenser. After the assay plates were incubated at a 37 C/5% CO2 incubator for 18 hours, 4 uL of Calcium Dye Solution was added to each well. The plates were incubated at 37 C for 1 hour. For agonist mode, 23 nL of compounds dissolved in DMSO, positive control (ATP) or DMSO only was transferred to the assay plate by a pin tool station. The fluorescence intensity in the plates was measured using FDSS 7000EX kinetic plate reader with a filter set of Ex/Em=480/540 for 3 min at 1 sec intervals. Each test compound was measured at 15 concentrations and in triplicates.
On the % scale 0 is the no-effect control and ±100 the full control effect.

Row | Compound | activation
1 | CC1=CC(=O)CC(C)(C)C1=O | -1.48%
2 | CCCCCCCCCCCCN(CCO)CCO | 0.119%
3 | O=C1c2ccccc2C(=O)c2cc(Cl)ccc21 | -1.07% [at 5.23 µM]
4 | C=CC(=O)OCCOCC(CC)(COCCOC(=O)C=C)COCCOC(=O)C=C | 1.45%
5 | C[N+](C)(C)CCCCCCCCCC[N+](C)(C)C | -0.711% [at 26.5 µM]
6 | CNC(=O)c1ccccc1 | 0.113%
7 | CCC(C=O)CC | 0.0343%
8 | CCCCc1nc2cccnc2n1Cc1ccc(-c2ccccc2-c2nnn[nH]2)cc1 | 0.0074%
9 | COc1cc2c(cc1OC)C(=O)C(CC1CCN(Cc3ccccc3)CC1)C2 (stereo not given) | 0.966% [at 26.5 µM]
10 | CN1[C@@H]2CC[C@H]1CC(OC(=O)C(O)c1ccccc1)C2 (stereo not given in full) | 0.459% [at 26.5 µM]
11 | CC1=C(C(=O)OC(C)C)C(c2cccc([N+](=O)[O-])c2)C(C(=O)OC2CN(C(c3ccccc3)c3ccccc3)C2)=C(N)N1 (stereo not given) | 0.786% [at 26.5 µM]
12 | C=C(C)c1ccccc1 | 0.377%
13 | O=C(OCc1ccccc1)C(=O)OCc1ccccc1 | -0.31%
14 | CCO | 0.199%
15 | Nc1nc(Cl)nc2c1ncn2[C@@H]1O[C@H](CO)[C@@H](O)[C@@H]1F | -0.7% [at 26.5 µM]
16 | CC(=O)OC1CCC(C(C)(C)C)CC1 (stereo not given) | 1.85%
17 | ON=C1CCCC1 | 0.25%
18 | CCOC(=O)C(=O)CCc1ccccc1 | -0.98% [at 26.5 µM]
19 | CC(C)NCC(O)c1ccc(NS(C)(=O)=O)cc1 (stereo not given) | -0.148%
20 | CC(C)(C)c1cc(CCC(=O)OCCSCCOC(=O)CCc2cc(C(C)(C)C)c(O)c(C(C)(C)C)c2)cc(C(C)(C)C)c1O | 0.201% [at 26.5 µM]

Row | Compound | activation
21 | Nc1c(CC(=O)O)cccc1C(=O)c1ccc(Br)cc1 | -0.104% [at 26.5 µM]
22 | COC(=O)c1ccc(I)cc1S(=O)(=O)NC(=O)Nc1nc(C)nc(OC)n1 | 0.308%
23 | CCCC1CCCC(=O)O1 (stereo not given) | 0.995%
24 | O=C(O)c1cccc(Oc2ccccc2)c1 | -0.524%
25 | CN(C)C/C=C(/c1ccc(Br)cc1)c1cccnc1 | -0.218% [at 26.5 µM]
26 | CCCC(c1cc(C(C)(C)C)c(O)cc1C)c1cc(C(C)(C)C)c(O)cc1C | 1.29%
27 | O=C(O)c1ccc(Cl)cc1Cl | 1.05%
28 | CC(C)(O)CCc1ccccc1 | 1.06%
29 | BrCCCCCBr | 0.123%
30 | CCO[Si](CCCCl)(OCC)OCC | 0.396%
31 | CO[C@H]1C=CO[C@@]2(C)Oc3c(C)c(O)c4c(O)c(cc(O)c4c3C2=O)NC(=O)/C(C)=C\C=C/[C@H](C)[C@H](O)[C@@H](C)[C@@H](O)[C@@H](C)[C@H](OC(C)=O)[C@@H]1C | -1.16%
32 | COCCCCCCCCOCCC[Si](C)(O[Si](C)(C)C)O[Si](C)(C)C | 0.219%
33 | O=C(O)/C=C/c1ccc(/C=C/C(=O)O)cc1 | 0.656% [at 26.5 µM]
34 | CCC(C)(C)C(=O)O | -0.994%
35 | CCCOc1ccccc1-c1nc2n[nH]nc2c(=O)[nH]1 | 0.527% [at 26.5 µM]
36 | CCCCCCCCCCCCc1ccc(O)cc1 | 0.807%
37 | CCOC(=O)N1CCC(Nc2ccc(Cl)cc2N)CC1 | -0.307% [at 26.5 µM]
38 | C#CCN[C@@H]1CCc2ccccc21 | 0.269% [at 26.5 µM]
39 | CC1=CCC2C(C1)C2(C)C (stereo not given) | -0.0719%
40 | Fc1ccc([C@@H]2CCNC[C@H]2COc2ccc3c(c2)OCO3)cc1 | -0.968% [at 26.5 µM]
